Laboratory results: the supplement of paper PMC6897291

Test system: RIVA
Assay: growth inhibition by drug alone (1 - RLU/untreated control) (fraction); higher = stronger inhibition
Settings: 177Lu-lilotomab satetraxetan 0 ug/ml
Method: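 RIVA (RI-1) ABC-DLBCL cells were pretreated or not for 18 h with 0.5 ug/ml 177Lu-lilotomab satetraxetan (600 MBq/mg), washed and seeded (3000 cells/well) on 384-well plates pre-printed with the Selleck Cambridge Cancer Compound library. Viability was read by RealTime-Glo luminescence on days 3-6 after seeding. Effect = 1 - RLU/mean RLU of the 48 untreated no-drug control wells per plate; Bliss score = (M-E)/(1-Fa).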

## CN(C)CCN(C)CCc1ccc(Cl)c(Cl)c1
10 nM, time (day): 3
  growth inhibition by drug alone: -0.216
10 nM, time (day): 4
  growth inhibition by drug alone: -0.209
10 nM, time (day): 5
  growth inhibition by drug alone: -0.338
10 nM, time (day): 6
  growth inhibition by drug alone: -0.472
100 nM, time (day): 3
  growth inhibition by drug alone: -0.276
100 nM, time (day): 4
  growth inhibition by drug alone: -0.227
100 nM, time (day): 5
  growth inhibition by drug alone: -0.333
100 nM, time (day): 6
  growth inhibition by drug alone: -0.453

## Cn1cc(C2=C(c3cn(C4CCN(Cc5ccccn5)CC4)c4ccccc34)C(=O)NC2=O)c2ccccc21
10 nM, time (day): 3
  growth inhibition by drug alone: -0.161
10 nM, time (day): 4
  growth inhibition by drug alone: -0.222
10 nM, time (day): 5
  growth inhibition by drug alone: -0.236
10 nM, time (day): 6
  growth inhibition by drug alone: -0.302
100 nM, time (day): 3
  growth inhibition by drug alone: -0.273
100 nM, time (day): 4
  growth inhibition by drug alone: -0.319
100 nM, time (day): 5
  growth inhibition by drug alone: -0.329
100 nM, time (day): 6
  growth inhibition by drug alone: -0.414

## C=C1C[C@@H]2[C@H](CC[C@]3(C)C(=O)CC[C@@H]23)[C@@]2(C)C=CC(=O)C=C12 [Exemestane]
10 nM, time (day): 3
  growth inhibition by drug alone: 0.0187
10 nM, time (day): 4
  growth inhibition by drug alone: 0.00346
10 nM, time (day): 5
  growth inhibition by drug alone: -0.0171
10 nM, time (day): 6
  growth inhibition by drug alone: -0.272
100 nM, time (day): 3
  growth inhibition by drug alone: -0.247
100 nM, time (day): 4
  growth inhibition by drug alone: -0.223
100 nM, time (day): 5
  growth inhibition by drug alone: -0.21
100 nM, time (day): 6
  growth inhibition by drug alone: -0.228

## Cc1cc2c(C(C)C)c(O)c(O)c(C=O)c2c(O)c1-c1c(C)cc2c(C(C)C)c(O)c(O)c(C=O)c2c1O [Gossypol]
10 nM, time (day): 3
  growth inhibition by drug alone: -0.235
10 nM, time (day): 4
  growth inhibition by drug alone: -0.278
10 nM, time (day): 5
  growth inhibition by drug alone: -0.288
10 nM, time (day): 6
  growth inhibition by drug alone: -0.349
100 nM, time (day): 3
  growth inhibition by drug alone: -0.0878
100 nM, time (day): 4
  growth inhibition by drug alone: -0.143
100 nM, time (day): 5
  growth inhibition by drug alone: -0.172
100 nM, time (day): 6
  growth inhibition by drug alone: -0.216

## O=P1(N(CCCl)CCCl)NCCCO1 (stereo not given) [Cyclophosphamide monohydrate]
10 nM, time (day): 3
  growth inhibition by drug alone: -0.165
10 nM, time (day): 4
  growth inhibition by drug alone: -0.182
10 nM, time (day): 5
  growth inhibition by drug alone: -0.227
10 nM, time (day): 6
  growth inhibition by drug alone: -0.326
100 nM, time (day): 3
  growth inhibition by drug alone: 0.0466
100 nM, time (day): 4
  growth inhibition by drug alone: -0.0413
100 nM, time (day): 5
  growth inhibition by drug alone: -0.0801
100 nM, time (day): 6
  growth inhibition by drug alone: -0.114
